SMN2 splice enh: enhancers of SMN2 splice variant expression; HEK293 SMN2-luciferase splicing reporter, luminescence, 30-36 h; Potency, µM (titrated, usually from 46.1 µM), usual class: activators; 2.8% of 210,000 active; AID 1458; further: nearly all actives have a fitted effect of over 55% in size
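qHTS luciferase splicing reporter: luminescence rises when SMN2 exon 7 is included in transfected HEK293 cells. Compound exposure lasted 30-36 h at 37C, with 4.5 mM final sodium butyrate as control, followed by a ONE-Glo read.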
FLuc modulator: firefly luciferase modulation, counter-screen for miR-21 project; P08659; purified FLuc, Km substrates, luminescence inhibition; Potency, µM (highest dose often 57.5 µM), usual class: inhibitors; 6.9% of 360,000 active; further: nearly all actives have a fitted effect of over 55% in size
Target sequence (P08659 whole entry, looked up): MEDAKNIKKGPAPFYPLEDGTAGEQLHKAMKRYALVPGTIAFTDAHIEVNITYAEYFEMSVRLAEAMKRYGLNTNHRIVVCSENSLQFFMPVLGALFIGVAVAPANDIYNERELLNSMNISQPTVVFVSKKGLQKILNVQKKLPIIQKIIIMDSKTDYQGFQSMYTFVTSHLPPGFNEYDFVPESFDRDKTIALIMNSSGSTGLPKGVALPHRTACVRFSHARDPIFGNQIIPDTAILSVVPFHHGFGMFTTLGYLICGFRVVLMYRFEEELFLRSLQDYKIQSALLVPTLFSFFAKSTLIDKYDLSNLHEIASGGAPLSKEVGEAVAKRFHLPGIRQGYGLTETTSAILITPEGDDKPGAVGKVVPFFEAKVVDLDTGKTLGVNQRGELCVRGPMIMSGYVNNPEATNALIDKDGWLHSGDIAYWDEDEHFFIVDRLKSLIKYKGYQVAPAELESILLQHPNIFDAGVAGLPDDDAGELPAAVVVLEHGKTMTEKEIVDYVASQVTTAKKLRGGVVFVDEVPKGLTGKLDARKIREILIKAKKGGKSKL
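Purified P. pyralis luciferase, 10 nM final, with Km-level 10 uM D-luciferin and 10 uM ATP in 50 mM Tris acetate pH 7.5, 10 mM Mg acetate, 0.01% Tween-20, 0.05% BSA; 6-point qHTS titration about 60 µM downward; luminescence read.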
Rab9 promoter act: activates the Rab9 promoter; Huh7 Rab9 promoter-luciferase reporter, luminescence, 24 h; Potency, µM (series often up to 9.22 µM), usual class: activators; 2.8% of 320,000 active; AID 485297; further: nearly all actives have a fitted effect of over 60% in size
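Huh7 reporter line, Rab9 promoter upstream of luciferase. Compound exposure 24 h at 37 °C in reduced-serum medium with 10% FBS. Read-out: luminescence.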
KinaseGlo FLuc: Kinase-Glo luciferase inhibition (counter-screen); Kinase-Glo luciferase, ATP luminescence, 8 min; Potency, µM (doses to about 38.3 µM), usual class: inhibitors; 0.28% of 200,000 active; AID 1379; further: nearly all actives have a fitted effect of over 60% in size
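Inhibition of Kinase-Glo luciferase light generation was assessed at 10 uM ATP in pH 7.2 imidazole buffer, with luminescence measured after eight minutes at ambient temperature.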
ELG1 genotox: induces genotoxicity in HEK293T cells with luciferase-tagged ELG1; HEK293T ELG1-luciferase reporter, luminescence, 16 h; Potency, µM (highest dose often 46 µM), most hits filed as activators; 1.3% of 330,000 active; AID 504466; further: nearly all actives have a fitted effect of over 60% in size
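Reporter readout depends on ELG1 protein level, which increases with genetic stress. After 16 hr compound exposure at 37 °C, luciferase activity was quantified using ONE-Glo.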
NPC1 promoter act: NPC1 promoter activation; Huh7 NPC1 promoter luciferase reporter, 24 h; Potency, µM (series often up to 9.22 µM), hits mostly activators; 2.4% of 320,000 active; AID 485313; further: nearly all actives have a fitted effect of over 60% in size
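NPC1 promoter–luciferase Huh7 cells; 24 h compound; luminescence.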
A number is an active result; . = inactive; ? = inconclusive; / = not tested or not shown; [ ] = remark or other dose. An excerpt weighted towards active compounds, which were near 7.3% of everything screened. The call rests on the fitted dose curve; in most records, active means well fitted curve in the direction sought with a large enough effect; inconclusive means small, poorly fitted or top-dose-only effect, or another doubt; inactive means no such curve, though single readings can be large; an effect the other way counts as inactive or inconclusive.

SMILES	SMN2 splice enh	FLuc modulator	Rab9 promoter act	KinaseGlo FLuc	ELG1 genotox	NPC1 promoter act
Cc1ccc(C)c(NC(=O)CN2C(=O)CCc3cc(S(=O)(=O)N4CCCCC4)ccc32)c1	/	.	/	/	/	/
Cc1c(C(=O)Nc2ccc3oc(-c4cccnc4)nc3c2)oc2ccccc12	.	.	.	.	.	.
CCCn1nnc(NC(=O)c2ccc(-c3ccccc3)cc2)n1	?	9.53µM	2.51µM	.	?	2.51µM
O=C1C(=Cc2ccco2)C(=O)c2ccccc21	.	13.5µM	.	.	.	.
CCOC(=O)C1=C(C)C/C(=N\NC(=O)c2ccccc2O)CC1	/	7.6µM	?	/	.	?
Cc1ccc2c(c1)sc1nc(=O)n(-c3ccccc3)c(=O)n12	/	?	0.316µM	/	?	0.562µM
CCOC(=O)c1ccc(N2C(=O)c3n[nH]c(-c4ccco4)c3C2c2cccc(O)c2)cc1 (stereo unspecified)	.	.	/	/	/	/
Cc1ccccc1OC(=O)CSc1nnc(-c2ccc3c(c2)OCO3)o1	/	.	/	/	/	/
CCCCCOc1ccc(/C=C/C(=O)Nc2sc3c(c2C(=O)OCC)CCC3)cc1OC	.	.	/	/	/	/
CC(C)(C)C(=O)Nc1nnc(-c2ccccc2)c(-c2ccccc2)n1	/	.	.	/	.	.
CN1C(=O)c2ccccc2Sc2ccc(NC(=O)N3CCN(c4cccc(Cl)c4)CC3)cc21	/	.	/	/	/	/
CCc1ccc(NC(=O)c2cc(CN3CCOCC3)on2)cc1	/	.	/	/	/	/
O=C(Nc1nc2c(F)cc(F)cc2s1)c1ccc2c(c1)OCCO2	/	0.601µM	0.316µM	/	/	0.794µM
COC(=O)COc1cccc(NC(=O)c2ccc(Cl)cc2)c1	.	27µM	.	.	.	.
Cc1cc(C)c2c(=O)cc(C(=O)Nc3ccc(S(=O)(=O)Nc4onc(C)c4C)cc3)oc2c1	.	?	/	/	/	/
Cc1ccc(CCNC(=O)c2c(C)oc3ncnc(N4CCOCC4)c23)cc1	/	.	/	/	/	/
CNC(=S)Nc1ccc(C23CC4CC(CC(C4)C2)C3)cc1	/	?	.	/	.	.
CCN=c1scc(C)n1/N=C/c1cc(Br)c(O)c(OC)c1	?	?	.	.	.	.
CCOC(=O)c1ccc(Nc2cnc3ccccc3n2)cc1	13µM	2.4µM	1.8µM	.	9.2µM	2.2µM
CCCN=Cc1sc2ccc(OCC)cc2c1O	.	12µM	3.2µM	.	23µM	?
CCCCC(=O)Nc1c(C(=O)N2CCN(c3ccccc3)CC2)oc2ccccc12	/	.	/	/	/	/
Cc1c(C(=O)Nc2cccc(Cl)c2)c2ccccn2c1CCc1ccncc1	.	17µM	.	.	.	.
Cn1nccc1C(=O)OCC(=O)Nc1nc(-c2ccccc2)cs1	.	?	.	.	?	.
CCc1cc(=O)oc2cc(OCC(=O)NCC3CCC(C(=O)O)CC3)ccc12 (stereo unspecified)	/	.	.	/	.	.
CC(=O)Nc1ccccc1	.	/	/	.	.	/
SMILES	SMN2 splice enh	FLuc modulator	Rab9 promoter act	KinaseGlo FLuc	ELG1 genotox	NPC1 promoter act
Cc1cccc(C(=O)Nc2ccc(-c3nc4cc(C(C)C)ccc4o3)cc2)c1	.	?	/	/	/	/
c1ccc(-c2csc(Nc3cccnc3)n2)cc1	/	11µM	2.8µM	.	?	?
Cc1cccc(CNC(=O)c2ccc(Cn3c(SCc4ccccc4)nc4cccnc43)cc2)c1	/	9.53µM	/	/	/	/
COc1ccc(-c2cc3nc(C)cc(N)n3n2)cc1	1.1µM	0.38µM	0.35µM	7.9µM	?	0.11µM
CC(=O)C1=C(c2ccc(F)cc2)N(C(C)=O)n2c(nnc2C2CCCCC2)S1	/	.	/	/	/	/
O=C(NC1CCCC1)c1cc2ccccc2o1	/	?	?	/	?	.
COc1ccc(S(=O)(=O)n2nc(C)c(S(=O)(=O)N3CCC(C)CC3)c2C)cc1C	/	.	/	/	/	/
COc1ccc(C(=O)NCC2OCCc3ccccc32)cc1 (stereo unspecified)	.	15µM	.	.	.	.
Cc1ccccc1C1CC(=O)Oc2ccc(O)cc21 (stereo unspecified)	/	/	/	.	/	/
CC(C)(C)c1ccc(NC(=O)c2ccc(=O)[nH]n2)cc1	/	3µM	0.79µM	/	?	0.71µM
Cc1cc(/C=C(\C#N)C(=O)O)c(C)n1-c1ccc(Br)cc1	/	17µM	.	/	.	.
O=[N+]([O-])c1ccc(N/N=C/c2cccc(O)c2)cc1	/	24µM	.	/	?	.
COc1ccc(-n2c(=O)c3ccccc3n(Cc3ccccc3C)c2=O)c(OC)c1	.	.	/	/	/	/
Cc1ccc(/C=C(\C#N)C(=O)Nc2ccccn2)o1	18µM	8.5µM	2.5µM	?	5.2µM	?
O=S(=O)(O)c1cccc(N=Nc2c(O)ccc3ccccc23)c1	/	24µM	.	/	.	.
O=C(Nc1ccccc1C(=O)Nc1ccncc1)c1cccc([N+](=O)[O-])c1	/	0.095µM	2.2µM	/	?	2.8µM
COc1ccc(CC(=O)Nc2cccc(-c3nnc(-c4ccco4)o3)c2)cc1	.	.	.	.	.	.
Nc1ncnc2c1ncn2[C@@H]1O[C@H](COP(=O)(O)O)[C@@H](O)[C@@H]1O	.	/	/	4µM	/	/
CCc1ccc(-n2c(=O)c3c(C)c(C)sc3n(CC(=O)NCc3ccc(C)cc3)c2=O)cc1	.	.	/	/	/	/
O=c1[nH]cnc2cc(-c3ccc(Br)cc3)sc12	/	7.57µM	2.82µM	/	?	2.51µM
O=C1OC(c2ccccc2)=C/C1=C/N1CCCCC1	?	6.01µM	2.51µM	.	?	2.51µM
COc1cccc(NC(=O)c2ccccc2C(F)(F)F)c1	.	.	.	.	.	.
O=C(CSCc1cccc(Cl)c1)N/N=C/c1ccc(OCC(=O)N2CCCCC2)cc1	.	.	.	.	.	.
COc1ccccc1C(=O)Nc1cccc(NC(C)=O)c1	.	?	.	.	.	.
CC(=O)/C(N=Nc1ccc2c(c1)OCCO2)=C(\C)O	.	9.5µM	.	?	?	.
SMILES	SMN2 splice enh	FLuc modulator	Rab9 promoter act	KinaseGlo FLuc	ELG1 genotox	NPC1 promoter act
Clc1ccc(-c2ccc(CNCc3ccccn3)o2)cc1	/	15µM	.	/	.	?
COc1ccccc1Nc1c2c(nc3ccc(NC(=O)c4ccc(N(C)C)cc4)cc13)CCCC2	.	.	/	/	/	/
CCC(=O)Nc1sc(C(=O)Nc2ccccc2F)c(C)c1C(=O)OC	/	7.57µM	.	.	.	.
CCOc1ccc(C(=O)/C=C/c2ccccc2C(F)(F)F)cc1	.	5.36µM	.	.	.	.
COc1ccc2[nH]c(C(=O)Nc3ccc(C)c(F)c3)cc2c1	/	?	?	/	.	?
CCC1=C2CC[C@H]3C(=O)NC(=O)[C@H]3[C@H]2[C@@]2(C)C(=O)N(CC3CC3)C(=O)N2C1=O	.	/	/	.	/	/
CCSc1ncc(/C=N/Nc2ccc(F)cc2)n1C	11µM	11µM	?	.	.	?
CCCC1=Nc2cc(C(=O)NCc3ccccc3)ccc2Sc2ccccc21	.	.	/	/	/	/
CCN1CCN(C(=O)C2(NC(=O)Nc3ccccc3Cl)CCCCC2)CC1	.	.	.	.	.	.

Source: PubChem (National Center for Advancing Translational Sciences (NCATS))
